TDP1 cell CPT = qHTS for Inhibitors of human tyrosyl-DNA phosphodiesterase 1 (TDP1): qHTS in cells in presence of CPT. chicken DT40 Tdp1-/-;hTDP1 cells + 20 nM CPT, ATP luminescence, 48 h. Potency, µM (top dose mostly 46.2 µM), for the others: at the highest dose activity change, negative = growth inhibition, usual class: inhibitors. 420,000 tested, 12% active. AID 686979, 2013; further: potency means the concentration at half of the fitted maximal effect; nearly all actives have a fitted effect of over 55% in size
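Cell growth measured by CellTiter-Glo luminescence after a minimum 48 h, 37 C compound exposure with 20 nM CPT in Tdp1-knockout DT40 cells stably expressing hTDP1, seeded 400/well; qHTS titration format.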
DT40 TDP1 no CPT = qHTS for Inhibitors of human tyrosyl-DNA phosphodiesterase 1 (TDP1): qHTS in cells in absence of CPT; DT40 Tdp1-/- hTDP1 cells, no CPT, ATP luminescence, 48 h; Potency, µM (series often up to 46.2 µM), without a hit: top-dose activity change, negative = growth inhibition, usual class: inhibitors; 420,000 tested, 15% active; further: potency means the concentration at half of the fitted maximal effect; nearly all actives have a fitted effect of over 55% in size
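No-CPT arm: Tdp1-/-;hTDP1 DT40 cells (400/well) plus compounds, incubated ≥48 hr at 37 °C. Readout CellTiter-Glo luminescence.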
HT1080 IDH1KD tx = qHTS for induction of synthetic lethality in tumor cells producing 2HG: qHTS for the HT-1080-IDH1KD cell line; AID 686971, 2013; HT-1080 IDH1 knockdown viability, ATP luminescence, 48 h; Potency, µM (series often up to 46.1 µM), inactives show top-dose activity, negative = toxicity, most hits filed as cytotoxic; 360,000 tested, 2% active;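 further: potency means the concentration at half of the fitted maximal effect; 0% = DMSO wells and -100% = cell-free medium wells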
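After a 2 h attachment period, IDH1KD HT-1080 cells took pin-transferred compound for 48 h at 37 °C; ATP-based luminescence after 10 min room-temperature reagent incubation reported viability.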
IL-1B inflam inh = qHTS for Inhibitors of Inflammasome Signaling: IL-1-beta AlphaLISA Primary Screen | THP-1 LPS/ATP IL-1B secretion, AlphaLISA, 16 h; active compounds read low | activity change, % at 57.5 µM | 360,000 tested, 4.7% active | AID 743279, 2014; in the data active means activity change below about -50%; inconclusive means mostly about -30% to -49%
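THP-1 cells pretreated 1 hr with compounds (up to 57.5 uM final), then stimulated with LPS (250 ng/mL final) plus ATP (1.25 mM final); secreted IL-1B measured by AlphaLISA after 16 hr, decreased signal indicating inhibition.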
HT1080-NT tox = qHTS for induction of synthetic lethality in tumor cells producing 2HG: qHTS for the HT-1080-NT fibrosarcoma cell line | Potency, µM (doses to about 46.1 µM), without a hit: top-dose activity, negative = less viability, most hits filed as cytotoxic | 360,000 tested, 1.6% active | HT-1080-NT fibrosarcoma viability, CellTiter-Glo ATP luminescence, 48 h;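 further: NT is the 2HG producing partner of a matched IDH1 knockdown line; potency means the concentration at half of the fitted maximal effect; 0% = DMSO-treated cells and -100% = media-only wells without cells; nearly all actives have a fitted effect of over 55% in size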
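Luminescent CellTiter-Glo readout after 48 hours of compound exposure at 37 degrees C defined viability of HT-1080-NT cells. Activity was normalized to DMSO wells and cell-free media wells; concentration-response curves were fitted and assigned curve classes.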
Numbers without * were called inactive. In the library only some 19% were active in any assay of this set; here they are far more common. Unless noted, the call rests on the fitted dose curve; in most records, active means well fitted curve in the direction sought with a large enough effect; inconclusive means small, poorly fitted or top-dose-only effect, or another doubt; inactive means no such curve, though single readings can be large; an effect the other way counts as inactive or inconclusive. Unless noted, on the % scale 0 is the no-effect control and ±100 the full control effect.

How did COc1ccc(N2CC(C(=O)OCC(=O)Nc3cccc(C)c3)CC2=O)cc1 (centres undefined) do in these assays?
TDP1 cell CPT: -8.8%; DT40 TDP1 no CPT: -12.3%; HT1080 IDH1KD tx: 11.2%; IL-1B inflam inh: -14.2; HT1080-NT tox: -1.3%

Results for O=C(Nc1nc(-c2cc3ccccc3oc2=O)cs1)c1ccco1 ?
TDP1 cell CPT: inconclusive; DT40 TDP1 no CPT: inconclusive; HT1080 IDH1KD tx: 10.9%; IL-1B inflam inh: 0.7; HT1080-NT tox: -3.2%

How did CCOC(=O)C1(Cc2cccc(OC)c2)CCN(Cc2ccc(OC)c(OC)c2)CC1 do in these assays?
TDP1 cell CPT: inconclusive; DT40 TDP1 no CPT: 20.6µM*; HT1080 IDH1KD tx: -21.4%; IL-1B inflam inh: -22.5; HT1080-NT tox: inconclusive

How did CC1(C(=O)Nc2ccc(Cl)cc2)Cc2c(-c3ccc4c(c3)OCO4)ccnc2O1 (centres undefined) do in these assays?
TDP1 cell CPT: inconclusive; DT40 TDP1 no CPT: inconclusive; HT1080 IDH1KD tx: inconclusive; IL-1B inflam inh: 63.7; HT1080-NT tox: inconclusive

How did Cc1nc(Cl)sc1C(=O)Nc1cccc(Cl)c1C do in these assays?
TDP1 cell CPT: inconclusive; DT40 TDP1 no CPT: inconclusive; HT1080 IDH1KD tx: -0.4%; IL-1B inflam inh: -96.0*; HT1080-NT tox: 0.5%

How did CCOc1ccc(NC(=S)N(Cc2ccc(N(C)C)cc2)Cc2ccco2)cc1 do in these assays?
TDP1 cell CPT: inconclusive; DT40 TDP1 no CPT: 16.4µM*; HT1080 IDH1KD tx: 4.6%; IL-1B inflam inh: -19.1; HT1080-NT tox: 6.0%

How did O=C(CSCc1nc2cccnc2n1C1CCCCC1)NCc1cccc(Cl)c1 do in these assays?
TDP1 cell CPT: 23.1µM*; DT40 TDP1 no CPT: 10.3µM*

How did Cc1ccc(S(=O)(=O)N2CCOCC2)cc1C(=O)Nc1cc(S(=O)(=O)N2CCCCC2)ccc1O do in these assays?
TDP1 cell CPT: inconclusive; DT40 TDP1 no CPT: inconclusive; HT1080 IDH1KD tx: -1.9%; IL-1B inflam inh: 2.7; HT1080-NT tox: -1.6%

Results for COc1ccc(-c2noc(CSc3nnc(C)n3-c3ccc(OC)cc3)n2)cc1 ?
TDP1 cell CPT: -19.1%; DT40 TDP1 no CPT: inconclusive

What do the screens show for `Cc1ccc(Cn2ncc3c(N4CCN(C5CCCC5)CC4)ncnc32)cc1`?
TDP1 cell CPT: inconclusive; DT40 TDP1 no CPT: -26.3%; HT1080 IDH1KD tx: 3.4%; IL-1B inflam inh: 12.4; HT1080-NT tox: 4.0%

Results for Cc1ccc(C(=O)NC2CCCc3ccccc32)cc1[N+](=O)[O-] (centres undefined) ?
TDP1 cell CPT: inconclusive; DT40 TDP1 no CPT: 14.6µM*; HT1080 IDH1KD tx: 13µM*; IL-1B inflam inh: -18.4; HT1080-NT tox: inconclusive

How did COc1cccc(CC2(CO)CCCN(Cc3ccc(-c4ccco4)cc3)C2)c1 (centres undefined) do in these assays?
TDP1 cell CPT: 23.1µM*; DT40 TDP1 no CPT: 20.6µM*; HT1080 IDH1KD tx: inconclusive; IL-1B inflam inh: 7.0; HT1080-NT tox: inconclusive

How did CSc1nnc(C)c(=O)n1COC(=O)/C=C/c1ccc2c(c1)OCO2 do in these assays?
TDP1 cell CPT: -1.6%; DT40 TDP1 no CPT: -20.1%; HT1080 IDH1KD tx: -3.3%; IL-1B inflam inh: -5.2; HT1080-NT tox: 12.8%

How did COc1ccc(/C=C/c2nc(-c3ccccc3O)n(-c3ccccc3)n2)cc1 do in these assays?
TDP1 cell CPT: -27.8%; DT40 TDP1 no CPT: inconclusive; HT1080 IDH1KD tx: -7.5%; IL-1B inflam inh: 0.0; HT1080-NT tox: -0.8%

What do the screens show for `CCn1c2ccccc2c2cc(/C=N/NC(=O)c3ccncc3)ccc21`?
TDP1 cell CPT: inconclusive; DT40 TDP1 no CPT: inconclusive; HT1080 IDH1KD tx: inconclusive; IL-1B inflam inh: 0.0; HT1080-NT tox: -21.3%

How did CCOc1ccc(NC(=O)CCn2c(-c3ccc(F)cc3)cc(C(C)=O)c2C)cc1 do in these assays?
TDP1 cell CPT: 20.6µM*; DT40 TDP1 no CPT: 23.1µM*

Results for COc1ccc2c(=O)ccoc2c1 ?
TDP1 cell CPT: -7.8%; DT40 TDP1 no CPT: 2.9%

Results for O=C(C1CCN(C2CC(=O)N(c3ccc(F)cc3)C2=O)CC1)N1CCOCC1 (centres undefined) ?
TDP1 cell CPT: inconclusive; DT40 TDP1 no CPT: -23.4%; HT1080 IDH1KD tx: 17.0%; IL-1B inflam inh: -1.8; HT1080-NT tox: 12.3%

What do the screens show for `O=C(Nc1cccc(-c2csc(Nc3cccc(C(F)(F)F)c3)n2)c1)c1ccccc1`?
TDP1 cell CPT: inconclusive; DT40 TDP1 no CPT: inconclusive; HT1080 IDH1KD tx: inconclusive; IL-1B inflam inh: 3.8; HT1080-NT tox: -19.8%

How did C=CCn1c(=O)c(C(=O)NCc2ccc3c(c2)OCO3)c(O)c2cc(OC)c(OC)cc21 do in these assays?
TDP1 cell CPT: inconclusive; DT40 TDP1 no CPT: 18.4µM*; HT1080 IDH1KD tx: 15.0%; IL-1B inflam inh: -21.5; HT1080-NT tox: 20.4%

How did CCOC(=O)N1CCN(S(=O)(=O)c2ccc(F)c(C(=O)Nc3ccc(C(C)C)cc3)c2)CC1 do in these assays?
TDP1 cell CPT: 18.4µM*; DT40 TDP1 no CPT: 18.4µM*; HT1080 IDH1KD tx: -10.7%; IL-1B inflam inh: 0.6; HT1080-NT tox: -11.3%

What do the screens show for `CCCNC(=O)CCn1c(=S)oc2ccccc21`?
TDP1 cell CPT: 9.2µM*; DT40 TDP1 no CPT: inconclusive; HT1080 IDH1KD tx: 12.8%; IL-1B inflam inh: -12.0; HT1080-NT tox: 3.6%

How did Cc1c(NC(=O)C(C)Sc2ncnc3ccccc23)c(=O)n(-c2ccccc2)n1C (centres undefined) do in these assays?
TDP1 cell CPT: 0.0%; DT40 TDP1 no CPT: -10.2%; HT1080 IDH1KD tx: 3.8%; IL-1B inflam inh: 20.7; HT1080-NT tox: 0.1%

What do the screens show for `COc1ccc(-c2nc(NC(C)=O)sc2-c2ccc(OC)cc2)cc1`?
TDP1 cell CPT: 0.6%; DT40 TDP1 no CPT: -27.4%; HT1080 IDH1KD tx: -7.0%; IL-1B inflam inh: 53.7; HT1080-NT tox: -1.9%

How did COc1cccc(C(=O)Nc2ccc3c(C)cc(=O)oc3c2)c1 do in these assays?
TDP1 cell CPT: inconclusive; DT40 TDP1 no CPT: 2.2%; HT1080 IDH1KD tx: 2.1%; IL-1B inflam inh: inconclusive; HT1080-NT tox: 4.9%

Results for CC1=CC2=C(C=O)C(=O)C(C)(O)C(O)C2=CO1 (centres undefined) ?
TDP1 cell CPT: inconclusive; DT40 TDP1 no CPT: inconclusive; HT1080 IDH1KD tx: -25.0%; IL-1B inflam inh: -61.7*; HT1080-NT tox: inconclusive

How did COc1cc(-c2nnc(SCC(=O)N(C)C3CCCCC3)o2)cc(OC)c1OC do in these assays?
TDP1 cell CPT: 11.6µM*; DT40 TDP1 no CPT: 5.8µM*

Compound activity: PubChem BioAssay, National Center for Advancing Translational Sciences (NCATS)
